Experimental data: PubChem BioAssay (NCATS)
Results filed as inconclusive are left out. Activity calls are given as the source filed them. Unless noted, calls follow the shape of the dose curve; as a rule, active = well fitted curve in the direction sought with a large enough effect; inconclusive = small, poorly fitted or top-dose-only effect, or another doubt; inactive = no such curve, though single readings can be large; an effect the other way counts as inactive or inconclusive.

Tests used:
[1] = SW1088 Cancer Cell Toxicity qHTS against the NCATS CANVASS Library (AID 1347350)
How it was run: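 Per well, 1000 cells; exposure 72 h with compound at 11 final concentrations; readout CellTiter-Glo luminescence.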

[2] = HEK-293 Cancer Cell Toxicity qHTS against the NCATS CANVASS Library (AID 1347355)
How it was run: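 Toxicity was measured as CellTiter-Glo luminescence after 72 h exposure to an 11-point compound series. Compound was added to 1000 cells/well 4 h after seeding.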

[3] = SDT Cancer Cell Toxicity qHTS against the NCATS CANVASS Library (AID 1347365)
How it was run: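 Cytotoxicity taken from CellTiterGlo ATP luminescence after 72 hr at 37C, 5% CO2. Canine glioma line SDT, 500 cells/well, treated at 11 concentrations; bortezomib dose series as control.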

[4] = G06 Cancer Cell Toxicity qHTS against the NCATS CANVASS Library (AID 1347368)
How it was run: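 Viability measured by CellTiterGlo ATP luminescence after 72 hr at 37C, 5% CO2. Canine G06 glioma cells plated at 500/well. Compounds tested as 11-point qHTS titrations.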

[5] = MCF7 Cancer Cell Toxicity qHTS against the NCATS CANVASS Library (AID 1347369)
How it was run: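 This 72 hr qHTS scored MCF7 viability by CellTiterGlo luminescence, with 500 cells/well; bortezomib titration ran as control.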

[6] = qHTS for ATAD5 Antagonist screened against the NCATS CANVASS Library (AID 1347370)
How it was run: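 Compounds (11-point) co-dosed with 10 µM 5-FUrd for 16 h at 37 °C onto HEK293T-ATAD5 luciferase reporter cells. Viability measured by CellTiter-Fluor fluorescence, then ATAD5 reporter signal by luminescence.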

[7] = qHTS for Hypoxia signaling pathway (HIF-1) agonists against the NCATS CANVASS Library (AID 1347375)
How it was run: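 Beta-lactamase reporter under HRE control in ME-180 cells; compounds (11-point qHTS series) added after 5 hrs plating, then 17 hrs at 37C. FRET substrate read after 2 hr; same-well CellTiter-Glo luminescence gave viability and normalization.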

[8] = DH5-alpha competent E. coli microbial cell viability qHTS against the NCATS CANVASS Library (AID 1347377); details: outcome: at 46.1 µM (top of the series)
How it was run: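 Bacterial viability as ATP-dependent luminescence (BacTiter-Glo), read after overnight 37 °C exposure of DH5-alpha competent E. coli to compounds in 11-point titration.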

[9] = qHTS for Inflammasome Signaling Inhibitors: IL-1-beta AlphaLISA screen against the NCATS CANVASS Library (AID 1347379)
How it was run: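 Secreted IL-1B from human THP-1 cells quantified by AlphaLISA 16 hr after compound addition (final up to 57.5 uM). A 1 hr compound pretreatment preceded inflammasome activation with 250 ng/mL LPS plus 1.25 mM ATP (final).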

[10] = qHTS for Activators of p53 Stress Response Pathway screened against the NCATS CANVASS Library (AID 1347388)
How it was run: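 Beta-lactamase reporter driven by p53 response elements in HCT-116 cells, read as the 460 nm/530 nm emission ratio after CCF4 loading, following 16 h of exposure to an 11-point series. Cell viability was measured in the same wells by CellTiter-Glo luminescence.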

[11] = Secretion counterscreen for inhibitors of the SERCaMP assay screened against the NCATS CANVASS Library (AID 1347390)
How it was run: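 Natural products are titrated in an 11-point series up to 77 uM onto SH-SY5Y-GLuc STOP cells for 20 h. Secreted reporter activity is measured as coelenterazine-driven luminescence, with Brefeldin A on each plate.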

[12] = qHTS for inhibitors of ER calcium dysfunction: SERCaMP assay screened against the NCATS CANVASS Library (AID 1347393)
How it was run: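 Thapsigargin-induced ER calcium depletion drives GLuc-SERCaMP secretion from SH-SY5Y cells; compounds given 16 h beforehand were scored by lowered coelenterazine luminescence after 4 h challenge.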

[13] = qHTS for inhibitors of Rabies Virus screened against the NCATS CANVASS Library (AID 1347402; calls by dose curve)
[14] = qHTS for Antimalaria activity screened against the NCATS CANVASS Library (AID 1347380)
How it was run: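 SYBR Green fluorescence at 485/535 nm was read 18 hr after lysis. This followed a 72 hr incubation at 37C in 5% O2, 5% CO2 of Dd2-infected erythrocytes (0.3% parasitemia, 2.5% final hematocrit) with compounds titrated over 11 concentrations.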

Measured: Potency

CNCCc1ccc(O)cc1
not listed: [14]
inactive: all other assays above

CC1=CC2CC[C@@H]3[C@@H](C)C[C@H](C)[C@@H](C1)N23 (stereo partly drawn)
not listed: [8] | [11] | [14]
inactive: all other assays above

CC1=CC(=O)C2=C(C)C[C@H](O)[C@@H]3[C@H](OC(=O)[C@@H]3C)[C@@H]12
active: [12] 34.3 µM
not listed: [7] | [9] | [14]
inactive: all other assays above

CO[C@@H](/C=C/CC/C=C/C(=O)O)[C@@H](O)[C@H](C)/C=C(\C)[C@@H](O)[C@H](C)C(=O)CCCC1CC(=O)NC(=O)C1
not listed: [8]
inactive: all other assays above
